# Bioassay records: PubChem BioAssay, National Center for Advancing Translational Sciences (NCATS)
# The list is not random: actives were taken first. Their share in the collection is about 6%.
# Chronic BCR inh = chronic active BCR signaling inhibition. Potency, µM (titrated, usually from 46.1 µM), inactives show top-dose activity change, negative = inhibition, hits mostly inhibitors. ABC-DLBCL IkBa-CBG/CBR reporter, luminescence ratio, 4 h. 340,000 tested, 0.05% active; active means well fitted inhibition curve with a large enough effect in the signal ratio, with a control signal flat, not every such curve was filed as active; inconclusive means small, poorly fitted or top-dose-only effect, or effect the other way, or a change in a side signal; the % refers to the signal ratio;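 further: potency means the concentration at half of the fitted maximal effect; plate controls were basal doxycycline-induced cells for no effect and cells given 10 µM MG132 for full effect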
#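 Compounds up to 46 uM were incubated four hours with TMD8 cells whose green CBG68 luciferase is fused to IkappaBalpha; red CBR luminescence normalised the signal, and concentration-effect curves were fitted to fusion, red and ratio data.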
# D3 ag = agonists of human D3 dopamine receptor; 410,000 tested, 0.58% active; D3R DiscoveRx beta-arrestin cells, luminescence, 90 min; P35462; max activation, %; AID 652048; in the data active means max activation above about 30%; further: 0% is about no effect
#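 Cells at 1500/well, incubated overnight, then treated with pinned compounds (dopamine as control) for 90 min at 37 degrees C. DiscoveRx reagent added for 30 - 60 minutes at room temperature; luminescence read.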
# D1 PAM = enhances dopamine response at the human D1 receptor; P21728; HEK293 TREx D1 cells, calcium flux, dopamine EC20 potentiation; potentiation, % at 10 µM; 360,000 tested, 0.036% active; AID 504651; in the data active means potentiation above about 30%; further: 0% is about no effect
# Target sequence (P21728 whole entry, looked up): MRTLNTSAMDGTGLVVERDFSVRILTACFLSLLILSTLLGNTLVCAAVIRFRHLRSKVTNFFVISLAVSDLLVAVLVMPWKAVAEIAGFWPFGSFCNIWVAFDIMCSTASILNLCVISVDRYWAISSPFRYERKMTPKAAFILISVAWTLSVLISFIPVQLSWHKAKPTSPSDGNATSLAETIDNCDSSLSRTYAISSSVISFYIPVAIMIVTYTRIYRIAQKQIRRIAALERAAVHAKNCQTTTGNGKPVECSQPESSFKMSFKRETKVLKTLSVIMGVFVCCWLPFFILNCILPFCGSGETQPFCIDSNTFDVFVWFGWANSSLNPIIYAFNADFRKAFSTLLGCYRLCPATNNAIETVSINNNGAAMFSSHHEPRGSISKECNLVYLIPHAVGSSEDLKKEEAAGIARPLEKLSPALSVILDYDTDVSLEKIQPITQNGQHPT
# D1 agonist = agonists of human D1 dopamine receptor; HEK293 T-REx D1 cells, calcium flux, agonist mode; 360,000 tested, 1% active; AID 504660; activation, % at 2 µM; P21728; in the data active means activation above about 30%; further: 0% is about no effect
#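 Inducible HEK293 T-REx D1 cells, force-coupled to calcium signalling, were plated at 4000 cells/well with tetracycline and held overnight at 30 C. After no-wash calcium dye loading, compound-evoked calcium rise over 180 s flagged agonists.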
# D1 antagonist = blocks dopamine activation of the human D1 receptor. P21728. HEK293 TREx D1 cells, calcium flux, dopamine EC80; hits give low values. activity change, negative = inhibition, % at 10 µM. 360,000 tested, 3.2% active; in the data active means activity change below about -30%; further: on the % scale 0 is the no-effect control and ±100 the full control effect
#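 Cells carrying a force-coupled, tetracycline-inducible human D1 receptor report calcium flux. Each well gets a 10 s baseline, compound with 180 s monitoring, then an EC80 dopamine stimulus with a second 180 s kinetic read.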
# DRD3 antagonist = blocks the human D3 dopamine receptor; P35462; D3R cells, DiscoveRx beta-arrestin luminescence, antagonist mode; hits give low values; max response, negative = inhibition, %; 360,000 tested, 2.5% active; AID 652054; in the data active means max response below about -50%; inconclusive means no clear call, values can overlap the other calls; further: on the % scale 0 is the no-effect control and ±100 the full control effect
#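 Cells plated overnight at 1500 cells/well, then exposed to library compounds with dopamine controls for 90 minutes at 37 degrees C. DiscoveRx reagent added for 30–60 minutes at room temperature; luminescence read, quantitative HTS format.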
# * marks the source's active call; other numbers are inactive results; u = inconclusive; x = no result shown.
SMILES,Chronic BCR inh,D3 ag,D1 PAM,D1 agonist,D1 antagonist,DRD3 antagonist
C=Cc1ccc(CSc2nnc(C)n3c2cc2occc23)cc1,x,-5,-2,4,6,x
COc1ccccc1CNC(=O)C(C)n1c(=O)cc(C(F)(F)F)c2c(C)nn(C)c21 (stereo unspecified),x,-11,-6,2,8,x
O=C(CN1CCC(C(=O)c2ccc(F)cc2)CC1)Nc1ccc(F)cc1,u,1,-7,7,-7,-71*
Cc1cc(C)cc(OCC(=O)Nc2ccc(-c3nc4ccccc4o3)cc2)c1,x,2,-3,9,-32*,x
Clc1ccc(CCNC(c2cccc(Cl)c2)c2nnc(-c3ccccc3)o2)cc1 (stereo unspecified),x,-3,-1,24,11,x
C/C(=N\Nc1ncnc2sc(C)c(C)c12)c1ccccn1,u,26,7,281*,6,14
O=C(NCC1CCCO1)c1ccccc1OCc1ccc(Cl)cc1 (stereo unspecified),-1%,6,-4,3,-4,19
COc1ccc(CCNC(=O)C2CCC(CNS(=O)(=O)c3ccc(C)cc3)CC2)cc1OC (stereo unspecified),u,-5,-5,1,-24,x
O=C(Cn1c(=O)n(Cc2ccc3c(c2)OCO3)c(=O)c2oc3ccccc3c21)Nc1ccccc1F,x,-6,-1,4,6,x
CCCCOc1ccc(NC2=NC3(CCCCC3)N=C(N)N2)cc1,u,0,-17,1,-15,-16
COc1ccc(C(c2nnnn2C(C)(C)C)N2CCN(C/C=C/c3ccccc3)CC2)cc1 (stereo unspecified),x,-14,x,x,x,-67*
O=[N+]([O-])C1C(c2ccccc2)C12c1ccccc1-c1ccccc12 (stereo unspecified),x,0,x,x,x,-14
O=C(CSc1cn(CC(=O)N2CCCC2)c2ccccc12)Nc1ccccc1C(F)(F)F,x,10,-7,0,-44*,x
O=C(CNC(=O)c1cccs1)N/N=C/c1c(F)cccc1Cl,u,-19,7,2,13,-51*
O=C(C[n+]1ccccc1)N1CCCc2ccccc21,14%,-5,2,3,22,-53*
CCCn1c(=O)c2ccccc2n2c(SCCOc3ccccc3F)nnc12,u,-1,-3,2,12,8
O=C(Cn1cc(SCc2c(F)cccc2Cl)c2ccccc21)N1CCCCC1,x,17,-4,3,-4,x
COc1ccc(OC)c(Nc2nc3ccccc3n3c(C)nnc23)c1,x,2,-1,1,4,x
O=C1Nc2ccccc2C1Cc1ccccc1 (stereo unspecified),-8%,29,3,1,6,2
COc1cc(OC)c(OC)cc1CN1CCCC(C(=O)c2sccc2C)C1 (stereo unspecified),-3%,-38,-11,9,-38*,-93*
Oc1ccc(Cl)cc1C1=NNC(c2ccc(Cl)cc2)C1 (stereo unspecified),13%,2,-1,4,-22,7
COC(=O)C1=CN(Cc2ccc(OC)cc2)C=C(C(=O)OC)C1c1cc(OC)c(OC)c(OC)c1,-17%,-6,0,6,2,-3
COc1ccc(NC(=O)c2cc3c(=O)n(C)c4cc(Cl)ccc4c3s2)cc1Cl,9%,-14,-5,2,1,x
COCc1cc(=O)[nH]c(SCCS(=O)(=O)c2ccc(C)cc2)n1,u,3,0,1,3,3
Cc1nn(C)c2c1c(C(F)(F)F)cc(=O)n2CC(=O)N1CCN(c2ccccc2F)CC1,x,7,0,0,-5,x
SMILES,Chronic BCR inh,D3 ag,D1 PAM,D1 agonist,D1 antagonist,DRD3 antagonist
COc1ccc(S(=O)(=O)N2CCCCC2)cc1NC(=O)C1CCCC1,0%,1,7,0,8,11
COCCCN1C(=O)C(CC(=O)NCCCN(C)C)CC(C(=O)N2CCCCCC2)=C1C (stereo unspecified),x,-10,x,x,x,-25
Cc1cc(S(=O)(=O)Nc2ccc(C(=O)N3CCN(c4ccccc4O)CC3)cc2)ccc1F,6%,32*,-3,1,7,43
CCCCNc1c(-c2ccc(-c3cccc(Cl)c3)cc2)nc2ccccn12,7%,63*,-3,6,-12,83
CCOC(=O)c1cc(S(=O)(=O)N2CCN(c3ccc(C(C)=O)cc3)CC2)[nH]n1,x,-17,1,2,-6,x
Cc1ccc(NC(=O)C(=O)NCc2ccc(Cl)cc2)cc1,x,5,-1,2,-2,x
COC(=O)Cc1ccc(N(Cc2ccccc2F)S(=O)(=O)c2ccc(Cl)cc2)cc1,7%,-7,-7,13,-17,-56*
COc1ccc(CCC(C)NCc2cc(OC)cc(OC)c2)cc1 (stereo unspecified),u,-6,-6,8,-29,13
Cc1ccc(C)c(-n2cc(CNCCCn3cccn3)c(-c3ccccc3)n2)c1,u,-18,6,40*,-7,-20
O=c1c2cc(Cl)ccc2nc(-c2ccccc2)n1O,u,-1,-3,5,0,-16
CCN(CC)CCC(c1ccc(N(C)C)cc1)c1c(OC)cc(OC)c2c(-c3ccccc3)cc(=O)oc12 (stereo unspecified),-9%,-10,-5,39*,-47*,-8
COc1ccc(CCC(C)NC2CCCCCCC2)cc1 (stereo unspecified),0%,-11,-1,8,-3,-67*
CNCCCOc1ccc(C)cc1Br,u,-8,-3,5,5,-53*
Cc1ccc(S(=O)(=O)N2CC3(O)CN(C(=O)OC(C)C)N(C(=O)OC(C)C)CC3(OC(=O)NCC3CCCCC3)C2)cc1 (stereo unspecified),x,0,x,x,x,23
CCCCCCN1C[C@H](n2cc(C3CC3)nn2)[C@@H](O)C[C@@H]1c1ccccc1,x,-1,x,x,x,-19
COc1ccccc1CNC(=O)[C@H](C)NC(=O)C1CCN(C(=O)[C@@H](N)Cc2ccccc2)CC1,2%,-3,-1,1,7,13
O=C(NCCc1ccccc1)c1ccccc1F,u,3,-6,4,-36*,3
CCN(CC)CCCNC(=O)CSc1nc(-c2ccc(F)cc2)cc(C(F)(F)F)n1,-17%,-8,-4,15,-41*,-13
O=C(NCc1cccc(C(F)(F)F)c1)c1[nH]c(C(F)(F)F)nc1-c1ccccc1,x,-10,x,x,x,-63*
COc1ccccc1Cn1ccn(CC(=O)Nc2c(C)cc(C)cc2C)c(=O)c1=O,x,1,0,0,3,x
COc1ccc(NC(=O)CCCC(=O)O)cc1Cl,1%,7,4,3,6,-50*
CCn1c(SCC(=O)N2CCCCC2)nc(O)cc1=O,-5%,4,-7,-1,-5,-13
Cc1ccc(-c2[nH]ncc2CNCCc2cnn(-c3ccccc3)c2)cc1C,6%,0,-13,34*,-27,-14
